Laboratory results: the supplement of paper PMC10338343
± gives the standard deviation.

What was measured:
[1] = tested on: MILI (PIWIL2) piRISC loaded with L1MC piRNA (26 nt); assay: pre-steady-state target cleavage rate (min^-1); guide: L1MC piRNA 5'p-UAACUAAAUACUAUGCAAGCUGUAGG; higher = faster piRNA-guided slicing of the target;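 also: 1 nM active piRISC with 0.1 nM target library at 33 °C single turnover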
Procedure, shortened: (§1)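 Active affinity-purified piRISC carrying one synthetic guide (1 nM) was mixed with a transcribed, DNA-blocked target RNA library […] in HEPES–potassium acetate buffer at 33 °C for 0–8 or 0–960 min, with or without 500 nM GTSF1 partner protein. Uncleaved targets were then sequenced and normalised to depth and to weakly complementary targets. Three trials were pooled, and k3 was capped at 0.0001 min^-1. A burst-and-steady-state fit was applied to obtain the pre-steady-state cleavage rate.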

[2] = tested on: EfPiwi piRISC loaded with L1MC piRNA (26 nt); assay: pre-steady-state target cleavage rate (min^-1); auxiliary factor: 500 nM Ephydatia muelleri Gtsf1; guide: L1MC piRNA 5'p-UAACUAAAUACUAUGCAAGCUGUAGG; MIWI and MILI are mouse PIWI proteins and EfPiwi is from a freshwater sponge; tags in brackets are library labels; higher = faster piRNA-guided slicing of the target
Procedure, shortened: as §1

[3] = auxiliary factor: 500 nM mouse GTSF1
[4] = auxiliary factor: none (no GTSF1)

Sequence | pre-steady-state target cleavage rate [1, 3] | pre-steady-state target cleavage rate [1, 4] | pre-steady-state target cleavage rate [2]
UCCUGGAUGAGCGUUGCAUAGUAUUUAGUUA | 0.192 ± 0.017 | 0.00904 ± 0.0031 | 0.00582 ± 0.0034
UCCUCCUACAGCAUGCAAAGUAUUUAGUUA | 0.161 ± 0.015 | 0.00732 ± 0.0021 | 0.0492 ± 0.017
UCCUGCAUCAGCUUGCAUAGUAUUUAGUAA | 0.223 ± 0.019 | 0.00464 ± 0.0032 | 0.00847 ± 0.0021
UCCUCCUACAGCUUGCAUAGUAUUUACGUUA | 0.265 ± 0.029 | 0.00757 ± 0.0026 | 0.00783 ± 0.0029
UCCUCCGACAGCUUGCAUAGUAUUUAGUUA | 0.25 ± 0.017 | 0.00881 ± 0.0021 | 0.101 ± 0.026
UCCUGGAUCAAGCUUGCAUAGUAUUUAGUUA | 0.237 ± 0.018 | 0.0103 ± 0.0028 | 0.0542 ± 0.012
UCCUGGAUCAGCUUGCUUAGUAAUUAGUUA | 0.212 ± 0.022 | 0.00689 ± 0.0022 | 0.0988 ± 0.033
UCCUGGAAACAGCUUGCAUAGUAUUUAGUUA | 0.347 ± 0.019 | 0.0105 ± 0.0038 | 0.164 ± 0.034
UCCUGGAUGUCGCUGCAUAGUAUUUAGUUA | 0.0516 ± 0.0095 | 0.00769 ± 0.0026 | 0.00471 ± 0.0025
UCCUGGAUCAGCAUGCAUAGUAUAUAGUUA | 0.297 ± 0.018 | 0.00579 ± 0.0027 | 0.00329 ± 0.0028
UCCUCCUACAGGCUUGCAUAGUAUUUAGUUA | 0.268 ± 0.019 | 0.00802 ± 0.0025 | 0.0234 ± 0.0078
UCCUCCAACAGCUUGCAUAGUAAUUAGUUA | 0.228 ± 0.018 | 0.0065 ± 0.0021 | 0.0103 ± 0.0047
UCCUGGAUGUGCUUGCAUAGUAUUUAGUUUA | 0.141 ± 0.015 | 0.00735 ± 0.0032 | 0.00801 ± 0.0032
UCCUGGAUGUGCUAGCAUAGUAUUUAGUUA | 0.125 ± 0.013 | 0.00747 ± 0.0023 | 0.00573 ± 0.0027
UCCUGGAUGUCGAUGCAUAGUAUUUAAGUUA | 0.145 ± 0.019 | 0.00656 ± 0.0024 | 0.00522 ± 0.0045
UCCUCCUACAGAUUGCAUAGUAUUUAGUUA | 0.236 ± 0.014 | 0.00814 ± 0.0018 | 0.0555 ± 0.014
UCCUGCUAGAGCUUGCAAAGUAUUUAGUUA | 0.112 ± 0.012 | 0.00382 ± 0.0021 | 0.00607 ± 0.0018
UCCUGGAACAGGUUGCAUAGAAUUUAGUUA | 0.0524 ± 0.011 | 0.0038 ± 0.002 | 0.00258 ± 0.0014
UCCUGGAACAGCUUGCAUUGUAAUUAGUUA | 0.184 ± 0.023 | 0.00389 ± 0.0028 | 0.00225 ± 0.0022
UCCUGGUACAGCUACCAUAGUAUUUAGUUA | 0.305 ± 0.044 | 0.00616 ± 0.0022 | 0.00432 ± 0.0019
UCCUGCUACAGCAAGCAUAGUAUUUAGUUA | 0.325 ± 0.022 | 0.00524 ± 0.0031 | 0.0176 ± 0.0059
UCCUGGAUCAGCUUGCAAACUAUUUAGUUA | 0.0267 ± 0.0067 | 0.00375 ± 0.0019 | 0.00476 ± 0.003
UCCUGCUACUGCUUGGAUAGUAUUUAGUUA | 0.221 ± 0.016 | 0.00763 ± 0.0018 | 0.0111 ± 0.0029
UCCUGCUACAGGUUGCAUUGUAUUUAGUUA | 0.141 ± 0.019 | 0.0103 ± 0.0026 | 0.00597 ± 0.0023
UCCUGGAACUGGUUGCAUAGUAUUUAGUUA | 0.202 ± 0.018 | 0.0046 ± 0.0029 | 0.02 ± 0.0073
UCCUCCUAGAGCUUGCAAAGUAUUUAGUUA | 0.14 ± 0.0099 | 0.00516 ± 0.002 | 0.0214 ± 0.006

Sequence | pre-steady-state target cleavage rate [1, 3] | pre-steady-state target cleavage rate [1, 4] | pre-steady-state target cleavage rate [2]
UCCUCCUACACCUUGCAUAGUAAUUAGUUA | 0.196 ± 0.031 | 0.00304 ± 0.0027 | 0.0071 ± 0.0031
UCCUGGUACUGCUUGCAAAGUAUUUAGUUA | 0.0806 ± 0.01 | 0.00779 ± 0.0021 | 0.0752 ± 0.027
UCCUGGAUCAGCUUUCAUAGUAUUUAGUUA | 0.204 ± 0.018 | 0.0048 ± 0.0029 | 0.0103 ± 0.0032
UCCUCCUACAGCUUGCAUAGUAUUUUAGUUA | 0.273 ± 0.019 | 0.0124 ± 0.0038 | 0.0456 ± 0.014
UCCUCCUACUGCUUGCAUAGUAUUUUGUUA | 0.0977 ± 0.016 | 0.00448 ± 0.0018 | 0.0111 ± 0.0044
UCCUCCUAGUGCUUGCAUAGUAUUUAGUUA | 0.164 ± 0.018 | 0.00418 ± 0.0018 | 0.00928 ± 0.0031
UCCUGGAACAGCUUGCAUAGUAAUUAGUUA | 0.268 ± 0.022 | 0.00705 ± 0.0022 | 0.00814 ± 0.0027
UCCUCCAACAGCUUGCUUAGUAUUUAGUUA | 0.262 ± 0.017 | 0.0066 ± 0.0021 | 0.0148 ± 0.0053
UCCUGGAACAGCUUGCUUAGUAUUUUGUUA | 0.167 ± 0.025 | 0.00339 ± 0.0024 | 0.00494 ± 0.0028
UCCUCCUACAGGAAGCAUAGUAUUUAGUAA | 0.247 ± 0.018 | 0.00328 ± 0.0023 | 0.00397 ± 0.0031
UCCUCCUACUCGUUGCAUAGUAUUUAGUAA | 0.176 ± 0.024 | 0.00408 ± 0.0019 | 0.00477 ± 0.0029
UCCUGGAACUCGUUGCAUAGUAUUUAGUUA | 0.154 ± 0.018 | 0.00417 ± 0.0024 | 0.00531 ± 0.0017
UCCUCGUACUGCUUGCAUAGUAUUUAGUUA | 0.264 ± 0.0097 | 0.00745 ± 0.0024 | 0.0721 ± 0.018
UCCUGGAUGUCGAUGCAUAGUAUUUAGUUUA | 0.0871 ± 0.014 | 0.0069 ± 0.0031 | 0.00642 ± 0.0029
UCCUCCAACAGCUUGGAUAGUAUUUAGUUA | 0.269 ± 0.0097 | 0.00646 ± 0.0021 | 0.0467 ± 0.011
UCCUCCUACAGCUUGCAUAGUAUUUUCUAA | 0.143 ± 0.028 | 0.00357 ± 0.0031 | 0.00565 ± 0.0036
UCCUGGUACAGCUUGAAUAGUAUUUAGUUA | 0.302 ± 0.055 | 0.00915 ± 0.0046 | 0.0053 ± 0.0028
UCCUCCCUACAGCUUGCAUAGUAUUUAGUUA | 0.303 ± 0.02 | 0.0107 ± 0.0027 | 0.0606 ± 0.017
UCCUGGAUGAGCUGCAUAGUAUUUAGUUA | 0.101 ± 0.013 | 0.00501 ± 0.0028 | 0.00786 ± 0.0028
UCCUGCGUACAGCUUGCAUAGUAUUUAGUUA | 0.314 ± 0.021 | 0.0109 ± 0.0033 | 0.0434 ± 0.012
UCCUGCUACAGCUUCGAUAGUAUUUAGUAA | 0.199 ± 0.03 | 0.00274 ± 0.0022 | 0.00315 ± 0.0026
UCCUGGUACAGCUUGCUUAGUAAUUAGUUA | 0.128 ± 0.036 | 0.0116 ± 0.0032 | 0.00675 ± 0.0033
UCCUGGAUCAGCUUGCAUAGUAAAUAGUUA | 0.171 ± 0.024 | 0.00496 ± 0.0026 | 0.00673 ± 0.0027
UCCUGGAACAGCUUGCAUAGUACUUUAGUUA | 0.168 ± 0.015 | 0.00486 ± 0.0022 | 0.00922 ± 0.0033
UCCUCCUACAGCUUGCAGAGUAUUUAGUUA | 0.218 ± 0.021 | 0.00823 ± 0.0022 | 0.0095 ± 0.0025
